# Data reported in PubChem BioAssay (EPA / NIEHS).
# The source made the active and inactive calls. Rule for the calls, unless noted: active = hit-call score of the fitted dose curve at least 0.9, where 1 is the maximum; inactive = score below 0.9.
# Assay: CCTE_Deisenroth_H295R-HTRF_384WELL_ESTRADIOL: CCTE's H295R-HTRF Assay Evaluation of Estradiol Concentration, Deisenroth Lab (AID 2284361)
# Settings: actives raise or lower the signal
# Experimental: CCTE_Deisenroth_H295R-HTRF_384WELL assay is a cell-based, multiplex-readout assay that uses H295R, a human adrenocortical carcinoma cell line, with measurements taken at 48 hours after chemical dosing in a 384-well microplateCCTE_Deisenroth_H295R-HTRF_384WELL_ESTRADIOL is one of 3 assay components calculated in the CCTE_Deisenroth_H295R-HTRF_384WELL assay (2 hormones and 1 viability components). It is designed to make measurements of hormone induction, a form of inducible reporter, as detected with Homogenous Time Resolved Fluorescence immunoassay technology.This assay endpoint, CCTE_Deisenroth_H295R-HTRF_384WELL_ESTRADIOL, was analyzed with bidirectional fitting relative to DMSO as the negative control and baseline of activity. Using a type of inducible reporter, gain or loss-of-signal activity using Homogenous Time Resolved Fluorescence technology was used to understand synthesis of estradiol in the H295R cell line at 48hr of chemical exposure. To generalize the intended target to other relatable targets, this assay endpoint is annotated to the steroid hormone intended target family, where the subfamily is estrogens.
# (§1) Standard operating procedures for the cell culture medium, maintenance, expansion, and cryopreservation of the NCI-H295R adrenocortical carcinoma adherent cell line were adopted directly from guideline specifications7,13. The assay workflow follows a three-day protocol consistent with the paradigm defined in OECD TG 456 and U.S. EPA OCSPP Guideline 890.1550. On day 0, cells are plated in 384-well microplates and acclimated for 24 hours. On Day 1, test chemicals are dispensed into separate 384-well microplates in a nine-point 2X dilution series (0.002 - 200 uM). […] Fluorescent endpoint measurements are conducted with a microplate reader equipped with an HTRF-compatible filter set (ex: 320 (10) […]; em: 620 (10) and 665 (10) nM). […] After collecting conditioned medium samples on Day 3, the viability assay is immediately performed and luminescence readings measured on a microplate reader. […]
Compound,AC50,outcome
C=C[C@@]1(C)CC(=O)[C@]2(O)[C@@]3(C)[C@@H](O)CCC(C)(C)[C@@H]3[C@H](O)[C@H](OC(C)=O)[C@@]2(C)O1,3.68 µM (active),
CC(C)(C)NC(=O)[C@H]1CC[C@H]2[C@@H]3CC[C@H]4NC(=O)C=C[C@]4(C)[C@H]3CC[C@]12C,,inactive
N#Cc1ccc(C(c2ccc(C#N)cc2)n2cncn2)cc1,,inactive

# Assay: CCTE_Deisenroth_H295R-HTRF_384WELL_TESTOSTERONE: CCTE's H295R-HTRF Assay Evaluation of Testosterone Concentration, Deisenroth Lab (AID 2284373)
# Settings: actives raise or lower the signal
# In short: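 Testosterone secreted into medium was quantified by direct HTRF immunoassay after a 48 h treatment of H295R adrenocortical cells (nine concentrations, 0.001–100 uM final). Gain or loss fitted relative to DMSO; CellTiter-Glo viability read on same plates.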
Compound,AC50,outcome
C=C[C@@]1(C)CC(=O)[C@]2(O)[C@@]3(C)[C@@H](O)CCC(C)(C)[C@@H]3[C@H](O)[C@H](OC(C)=O)[C@@]2(C)O1,0.566 µM (active),
CC(C)(C)NC(=O)[C@H]1CC[C@H]2[C@@H]3CC[C@H]4NC(=O)C=C[C@]4(C)[C@H]3CC[C@]12C,,inactive
N#Cc1ccc(C(c2ccc(C#N)cc2)n2cncn2)cc1,,inactive

# Assay: CCTE_Deisenroth_H295R-HTRF_384WELL_CTOX: Cytotoxicity Assessment in CCTE's H295R-HTRF Assay, Deisenroth Lab (AID 2284380; active = hit-call score of the fitted dose curve at least 0.9, where 1 is the maximum)
# Settings: not given
# Experimental: CCTE_Deisenroth_H295R-HTRF_384WELL assay is a cell-based, multiplex-readout assay that uses H295R, a human adrenocortical carcinoma cell line, with measurements taken at 48 hours after chemical dosing in a 384-well microplateCCTE_Deisenroth_H295R-HTRF_384WELL_CTOX is one of 3 assay components measured in the CCTE_Deisenroth_H295R-HTRF_384WELL assay (2 hormones and 1 viability components). It is designed to make measurements of adenosine triphosphate (ATP), a form of viability reporter, as detected with luminescence intensity signals by CellTiter-Glo 2.0 cytotoxicity assay technology.This assay endpoint, CCTE_Deisenroth_H295R-HTRF_384WELL_CTOX, was analyzed in the positive fitting direction relative to DMSO as the negative control and baseline of activity. Using a type of viability reporter, loss-of-signal activity using CellTiter-Glo 2.0 technology was used to understand viability in the H295R cell line at 48hr of chemical exposure. To generalize the intended target to other relatable targets, this assay endpoint is annotated to the cell cycle intended target family, where the subfamily is cytotoxicity
# as §1, with “specifications (EPA 2011, OECD 2011).” for “specifications7,13.”
row,Compound,outcome
1,C=C[C@@]1(C)CC(=O)[C@]2(O)[C@@]3(C)[C@@H](O)CCC(C)(C)[C@@H]3[C@H](O)[C@H](OC(C)=O)[C@@]2(C)O1,inactive
2,CC(C)(C)NC(=O)[C@H]1CC[C@H]2[C@@H]3CC[C@H]4NC(=O)C=C[C@]4(C)[C@H]3CC[C@]12C,inactive
3,N#Cc1ccc(C(c2ccc(C#N)cc2)n2cncn2)cc1,inactive

# Assay: CCTE_Padilla_ZF_Score.General: CCTE's 144 Hour Post-fertilization zebrafish Assay Score for General Malformation, Padilla Lab (AID 2284411)
# Settings: not given
# In short: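 Malformation, death and hatching were scored at 6 dpf by two blinded observers under a stereo microscope. Embryos were dosed singly from 6-8 hpf in sealed plates of 10% Hanks' at 26C and rinsed on 5 dpf; DMSO baseline.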
Compound,outcome,AC50
CCCCCCOC(=O)CCCCC(=O)OCCCCCC,inactive,
C=CCCCCCCCCC=O,inactive,
O=C(O)C(F)(F)C(F)(F)C(F)(F)C(F)(F)C(=O)O,inactive,
c1ccc2sc(SSN3CCOCC3)nc2c1,inactive,
C=CC(=O)OCCCCCCOC(=O)C=C,inactive,
c1ccc2c(c1)[nH]c1ccccc12,inactive,
CCCCCCC=O,inactive,
COc1ccc(C(=O)c2ccccc2)c(O)c1,,7.03 µM (active)
C=CC(=O)OCCCCCCCC(C)C,inactive,
C=CC(=O)NC(C)(C)C,inactive,
C[N+](C)(C)CCCNS(=O)(=O)C(F)(F)C(F)(F)C(F)(F)C(F)(F)C(F)(F)C(F)(F)C(F)(F)C(F)(F)F,inactive,
CCCCCCCO,inactive,
